Where a name gives a salt, the structure may show the parent alone.
Each compound was assayed on Saccharomyces cerevisiae BY4741 SeMeCo community (assay: z-score of subpopulation abundance vs DMSO median, subpopulation auxotrophic for LM; higher = larger share of this subpopulation than in DMSO controls). Conditions: 10 µM; 24 h; SM minimal medium; subpopulation (auxotrophy): LM.
Method in brief: (§1)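 Scoring was based on each subpopulation's abundance, expressed as a z-score against the vehicle-well median. A Saccharomyces cerevisiae BY4741 community with four plasmids, each restoring one auxotrophy and encoding a distinct fluorescent protein, was pre-grown overnight to OD600 1.0, diluted to 0.3, and added at 70 µl to 384-well plates acoustically predosed with library drugs (10 µM final). It then grew 24 h in minimal SM medium before paraformaldehyde fixation and automated confocal microscopy, with single-auxotroph fluorescent strains setting thresholds and autofluorescence correction.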
For `CN(C)C[C@@H]1CCn2cc(c3ccccc32)C2=C(C(=O)NC2=O)c2cn(c3ccccc23)CCO1`, the “z-score of subpopulation abundance” value was 0.82. For `COc1ccc(C(C)=O)c(O)c1` [Paeonol], the “z-score of subpopulation abundance” value was 0.14. With `O=C(O)c1cn(-c2ccc(F)cc2)c2cc(N3CCNCC3)c(F)cc2c1=O` [Sarafloxacin HCl] the “z-score of subpopulation abundance” value was 0.08. In the case of `CO[C@H]1O[C@@H]2O[C@@]3(C)CC[C@H]4[C@H](C)CC[C@@H]([C@H]1C)[C@@]24OO3` [Artemether], the “z-score of subpopulation abundance” value is reported as -1.32. In the case of `O=C1OC(CN2CCOCC2)CN1/N=C/c1ccc([N+](=O)[O-])o1` (stereo unspecified) [Furaltadone HCl], the “z-score of subpopulation abundance” value is reported as -0.57. With `NCc1ccccc1CC(=O)N[C@@H]1C(=O)N2C(C(=O)O)=C(CSc3nnnn3CC(=O)O)CS[C@H]12` [Ceforanide] the “z-score of subpopulation abundance” value was 1.65. In the case of `CN(C)CCCN1c2ccccc2CCc2ccc(Cl)cc21` [Clomipramine HCl], the “z-score of subpopulation abundance” value is reported as -0.41. With `O=C1CN(/N=C/c2ccc(-c3ccc([N+](=O)[O-])cc3)o2)C(=O)N1` [Dantrolene sodium] the “z-score of subpopulation abundance” value was 1.59.

These compounds were tested on Saccharomyces cerevisiae BY4741 SeMeCo community (assay: z-score of subpopulation abundance vs DMSO median, subpopulation auxotrophic for HM; higher = larger share of this subpopulation than in DMSO controls). Conditions: 10 µM; 24 h; SM minimal medium; subpopulation (auxotrophy): HM.
Method in brief: as §1
With `CC[C@H]1OC(=O)[C@H](C)[C@@H](O[C@H]2C[C@@](C)(OC)[C@@H](O)[C@H](C)O2)[C@H](C)[C@@H](O[C@@H]2O[C@H](C)C[C@H](N(C)C)[C@H]2O)[C@](C)(O)C[C@@H](C)CN(C)[C@H](C)[C@@H](O)[C@]1(C)O` [Azithromycin] the “z-score of subpopulation abundance” value was -0.55. With `CN(C)C[C@@H]1CCn2cc(c3ccccc32)C2=C(C(=O)NC2=O)c2cn(c3ccccc23)CCO1` the “z-score of subpopulation abundance” value was 0.28. For `COc1ccc(C(C)=O)c(O)c1` [Paeonol], the “z-score of subpopulation abundance” value was -0.35. `O=C(O)c1cn(-c2ccc(F)cc2)c2cc(N3CCNCC3)c(F)cc2c1=O` [Sarafloxacin HCl] was tested, and the “z-score of subpopulation abundance” value was -0.52. In the case of `CO[C@H]1O[C@@H]2O[C@@]3(C)CC[C@H]4[C@H](C)CC[C@@H]([C@H]1C)[C@@]24OO3` [Artemether], the “z-score of subpopulation abundance” value is reported as -2. `O=C1OC(CN2CCOCC2)CN1/N=C/c1ccc([N+](=O)[O-])o1` (stereo unspecified) [Furaltadone HCl] was tested, and the “z-score of subpopulation abundance” value was 0.11. `Nc1ccc(S(=O)(=O)Nc2nccs2)cc1` [Sulfathiazole] was tested, and the “z-score of subpopulation abundance” value was -0.53. For `NCc1ccccc1CC(=O)N[C@@H]1C(=O)N2C(C(=O)O)=C(CSc3nnnn3CC(=O)O)CS[C@H]12` [Ceforanide], the “z-score of subpopulation abundance” value was 1.01. `C[C@@H](O)[C@H]1C(=O)N2C(C(=O)O)=C(S[C@@H]3CN[C@H](C(=O)N(C)C)C3)[C@H](C)[C@H]12` [Meropenem] was tested, and the “z-score of subpopulation abundance” value was 0.18. In the case of `O=C1CN(/N=C/c2ccc(-c3ccc([N+](=O)[O-])cc3)o2)C(=O)N1` [Dantrolene sodium], the “z-score of subpopulation abundance” value is reported as 0.62.

The compounds below were run on Saccharomyces cerevisiae BY4741 SeMeCo community (assay: z-score of subpopulation abundance vs DMSO median, subpopulation auxotrophic for HU; higher = larger share of this subpopulation than in DMSO controls). Conditions: 10 µM; 24 h; SM minimal medium; subpopulation (auxotrophy): HU.
Method in brief: as §1
In the case of `CC[C@H]1OC(=O)[C@H](C)[C@@H](O[C@H]2C[C@@](C)(OC)[C@@H](O)[C@H](C)O2)[C@H](C)[C@@H](O[C@@H]2O[C@H](C)C[C@H](N(C)C)[C@H]2O)[C@](C)(O)C[C@@H](C)CN(C)[C@H](C)[C@@H](O)[C@]1(C)O` [Azithromycin], the “z-score of subpopulation abundance” value is reported as 0.02. With `CN(C)C[C@@H]1CCn2cc(c3ccccc32)C2=C(C(=O)NC2=O)c2cn(c3ccccc23)CCO1` the “z-score of subpopulation abundance” value was -0.03. In the case of `COc1ccc(C(C)=O)c(O)c1` [Paeonol], the “z-score of subpopulation abundance” value is reported as 0.44. With `O=C(O)c1cn(-c2ccc(F)cc2)c2cc(N3CCNCC3)c(F)cc2c1=O` [Sarafloxacin HCl] the “z-score of subpopulation abundance” value was 0.4. `CO[C@H]1O[C@@H]2O[C@@]3(C)CC[C@H]4[C@H](C)CC[C@@H]([C@H]1C)[C@@]24OO3` [Artemether] was tested, and the “z-score of subpopulation abundance” value was 0.26. In the case of `O=C1OC(CN2CCOCC2)CN1/N=C/c1ccc([N+](=O)[O-])o1` (stereo unspecified) [Furaltadone HCl], the “z-score of subpopulation abundance” value is reported as -0.63. In the case of `Nc1ccc(S(=O)(=O)Nc2nccs2)cc1` [Sulfathiazole], the “z-score of subpopulation abundance” value is reported as -0.39. `NCc1ccccc1CC(=O)N[C@@H]1C(=O)N2C(C(=O)O)=C(CSc3nnnn3CC(=O)O)CS[C@H]12` [Ceforanide] was tested, and the “z-score of subpopulation abundance” value was 0.2. `CN(C)CCCN1c2ccccc2CCc2ccc(Cl)cc21` [Clomipramine HCl] was tested, and the “z-score of subpopulation abundance” value was 0.31.

The compounds below were run on Saccharomyces cerevisiae BY4741 SeMeCo community (assay: z-score of subpopulation abundance vs DMSO median, subpopulation auxotrophic for UM; higher = larger share of this subpopulation than in DMSO controls). Conditions: 10 µM; 24 h; SM minimal medium; subpopulation (auxotrophy): UM.
Method in brief: as §1
In the case of `CN(C)C[C@@H]1CCn2cc(c3ccccc32)C2=C(C(=O)NC2=O)c2cn(c3ccccc23)CCO1`, the “z-score of subpopulation abundance” value is reported as -0.29. With `O=C(O)c1cn(-c2ccc(F)cc2)c2cc(N3CCNCC3)c(F)cc2c1=O` [Sarafloxacin HCl] the “z-score of subpopulation abundance” value was 0.84. With `CO[C@H]1O[C@@H]2O[C@@]3(C)CC[C@H]4[C@H](C)CC[C@@H]([C@H]1C)[C@@]24OO3` [Artemether] the “z-score of subpopulation abundance” value was -0.57. With `COc1cccc2c1C(=O)c1c(O)c3c(c(O)c1C2=O)C[C@@](O)(C(C)=O)C[C@@H]3O[C@H]1C[C@H](N)[C@H](O)[C@H](C)O1` [Daunorubicin HCl] the “z-score of subpopulation abundance” value was 0.35. For `Nc1ccc(S(=O)(=O)Nc2nccs2)cc1` [Sulfathiazole], the “z-score of subpopulation abundance” value was 1.04. With `NCc1ccccc1CC(=O)N[C@@H]1C(=O)N2C(C(=O)O)=C(CSc3nnnn3CC(=O)O)CS[C@H]12` [Ceforanide] the “z-score of subpopulation abundance” value was -0.41. `C[C@@H](O)[C@H]1C(=O)N2C(C(=O)O)=C(S[C@@H]3CN[C@H](C(=O)N(C)C)C3)[C@H](C)[C@H]12` [Meropenem] was tested, and the “z-score of subpopulation abundance” value was -0.33. For `CN(C)CCCN1c2ccccc2CCc2ccc(Cl)cc21` [Clomipramine HCl], the “z-score of subpopulation abundance” value was 0.93. `O=C1CN(/N=C/c2ccc(-c3ccc([N+](=O)[O-])cc3)o2)C(=O)N1` [Dantrolene sodium] was tested, and the “z-score of subpopulation abundance” value was -2.91.

— the supplement of paper PMC8975748
